Screening data: PubChem BioAssay, National Center for Advancing Translational Sciences (NCATS)
Hits are enriched below; roughly 0.72% of the tested compounds scored in any of these assays.
Eya2 inh = qHTS Assay for Inhibitors of the Phosphatase Activity of Eya2 | Protein phosphatase EYA2 (Homo sapiens), O00167 | recombinant Eya2, OMFP fluorescence dephosphorylation (OMFP is methylfluorescein phosphate) | Potency, µM (highest dose often 76.9 µM), actives largely listed as inhibitors | hit rate 0.006% among 330,000 | AID 488837, 2010
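Eya2 (0.2 uM) preincubated 10 min at ambient with compound, then OMFP substrate added at 50 uM; 10 min reaction in 50 mM HEPES pH 7.5, 50 mM NaCl, 5 uM MgCl2, 0.05% BSA, 1 mM DTT. Fluorescence read at Ex 485/Em 525 nm.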
CtBP-E1A inh = qHTS Assay for Inhibitors of the CtBP/E1A Interaction. AID 651724, 2012. AlphaScreen GST-E1A/His-CtBP binding, 1536-well; hits give low values. CtBP / adenovirus E1A interaction (AlphaScreen). activity change, % (test concentration not listed). hit rate 0.49% among 340,000; in the data active means activity change below about -65%; inconclusive means mostly about -30% to -63%
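Homogeneous bead-based format: GST-tagged E1A captured on glutathione donor beads, His-tagged CtBP on nickel acceptor beads; compounds precede bead addition by 2 h at 37 °C.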
RGS4 inh = Inhibitors of Regulator of G Protein Signaling (RGS) 4: qHTS. Regulator of G-protein signaling 4 (Homo sapiens), P49798. Potency, µM (titrated, usually from 114 µM), most hits filed as inhibitors. hit rate 0.039% among 390,000. Transcreener GDP fluorescence polarization, RGS4-accelerated GTP hydrolysis. AID 504845, 2011; further: nearly all actives have a fitted effect of over 75% in size
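MLSMR compounds (23 nl, pin-transferred) preincubated 10 min at room temperature with a 500nM (2x) first reagent, then RGS4 at 900nM (2x) plus Transcreener GDP mix added; fluorescence polarization (620/688 nm) read before and after 90 min at 30 °C.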
PI4K2A block = qHTS for small molecular inhibitors of PI4K2A; purified PI4K2A, ADP-Glo luminescence, 1 h; hits give low values; activity change, negative = inhibition, % at 76.9 µM; hit rate 0.13% among 420,000; AID 1346378, 2018; in the data active means activity change below about -50%; inconclusive means mostly about -30% to -49%
Target sequence (Q9BTU6 whole entry, looked up): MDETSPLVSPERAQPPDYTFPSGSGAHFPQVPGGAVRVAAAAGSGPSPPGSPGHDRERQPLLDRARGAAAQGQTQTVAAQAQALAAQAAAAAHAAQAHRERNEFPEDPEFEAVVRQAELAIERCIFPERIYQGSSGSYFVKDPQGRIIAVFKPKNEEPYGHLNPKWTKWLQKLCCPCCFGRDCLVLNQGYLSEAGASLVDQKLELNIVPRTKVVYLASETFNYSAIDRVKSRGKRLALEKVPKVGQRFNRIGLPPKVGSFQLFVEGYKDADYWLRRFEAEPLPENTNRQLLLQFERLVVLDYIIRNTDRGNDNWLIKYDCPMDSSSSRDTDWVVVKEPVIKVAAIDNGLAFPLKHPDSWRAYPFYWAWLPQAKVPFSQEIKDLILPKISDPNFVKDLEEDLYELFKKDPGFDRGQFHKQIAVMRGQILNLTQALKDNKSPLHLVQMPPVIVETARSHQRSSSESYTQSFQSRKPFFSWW
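ADP-Glo luminescence measured ADP generated by PI4K2A enzyme (4 ug/mL before mixing) with 1.2 mM PI substrate (pre-mix) and 300 microM ATP (pre-mix). Tris pH7.5 buffer with MgCl2, Triton X-100; 1 h reaction at ambient temperature.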
USP2a inh = qHTS Assay for Inhibitors of Ubiquitin-specific Protease USP2a Using CHOP2 as the Reporter; USP2 core, Ub-CHOP2 coupled fluorogenic reporter, 485/531; hit rate 0.01% among 330,000; Ubiquitin carboxyl-terminal hydrolase 2 (Homo sapiens), O75604; AID 463254, 2010; Potency, µM (titrated, usually from 38.3 µM), usual class: inhibitors
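Cell-free coupled assay: 10nM USP2 core preincubated 30min RT with compound in Tris-HCl pH 8.0/CaCl2/CHAPS buffer, then 25nM Ub-CHOP2 and 25nM reporter substrate; fluorescence (Ex 485/Em 531) read after 60min RT, normalized to NEM inhibition, concentration-response curves fitted.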
Six1-Eya2 blk = qHTS Assay for Inhibitors of the Six1/Eya2 Interaction | Homeobox protein SIX1 (Homo sapiens) + Protein phosphatase EYA2 (Homo sapiens), … | AlphaScreen GST-Six1/His-Eya2 binding, biochemical; hits give low values | activity change, % (concentration not given with the values) | hit rate 0.56% among 360,000 | AID 651725, 2012; in the data active means activity change below about -65%; inconclusive means mostly about -30% to -63%
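GST-Six1 + His-Eya2 (5X stock: 250/500 nM); Tris pH 8.0, 300 mM NaCl, 0.05% BSA, 0.02% Tween 20; GSH donor/Ni acceptor beads; 1 h 37 °C dark; AlphaScreen readout.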
A number is an active result; – = inactive; ? = inconclusive; · = not tested or not shown; ! = not active in a repeat; [ ] = dose if it differs, or a comment. Unless noted, the call rests on the fitted dose curve; in most records, active means well fitted curve in the direction sought with a large enough effect; inconclusive means small, poorly fitted or top-dose-only effect, or another doubt; inactive means no such curve, though single readings can be large; an effect the other way counts as inactive or inconclusive.

SMILES | Eya2 inh | CtBP-E1A inh | RGS4 inh | PI4K2A block | USP2a inh | Six1-Eya2 blk
O=C(OCc1cc(=O)n2nc(-c3cccs3)sc2n1)c1ccccc1Cl | · | · | – | – | · | ·
CCN(CC)c1ccc(/C=C(\C#N)c2ccccn2)cc1 | – | – | – | – | – | –
O=C(Nc1ccc(Cl)cc1)N[C@@H]1CC[C@H](CCNS(=O)(=O)c2ccccc2F)O[C@@H]1CO | · | – | · | – | · | –
CCCN1C(C(=O)c2ccccc2)=C(OC(=O)c2ccc(F)cc2)c2ccccc2S1(=O)=O | · | · | – | – | · | ·
O=C(CN1C(=O)/C(=C/c2ccco2)SC1=S)Nc1ccc(C(=O)O)c(O)c1 | – | · | – | – | – | -65
O=C(CSc1nnc(CNC(=O)c2ccc(F)cc2)o1)Nc1nccs1 | – | -87 | – | – | – | -88
CCCCn1c(N)c(N(CC(C)C)C(=O)C2CCN(S(=O)(=O)c3ccc(C)cc3)CC2)c(=O)[nH]c1=O | – | – | – | – | – | –
O=c1[nH]c2ccccc2c2nc(-c3cccc(S(=O)(=O)N4CCCC4)c3)nn12 | – | -81 | ? | – | – | -85
COc1ccccc1N1CCN(S(=O)(=O)c2cc(-c3cc(C)no3)ccc2C)CC1 | · | · | – | – | · | ·
CN1CCN(Cc2cc(COCc3ccccc3)c3cccnc3c2O)CC1 | – | -94 | – | – | – | -89
COCCN1C(=O)c2oc3ccc(C)cc3c(=O)c2C12C(=O)N(C)c1ccccc12 (stereo unspecified) | · | · | – | – | · | ·
CN(C)C(=O)c1ccc(N=Nc2c(O)c3ccccc3[nH]c2=O)cc1 | · | – | – | – | · | –
COc1ccccc1CNC(=O)COC(=O)c1cc(-c2ccco2)nc2ccccc12 | – | – | ? | -52.7 | – | –
O=c1c(O)c(-c2ccc(O)cc2)oc2cc(O)cc(O)c12 | · | – | – | – | · | –
NC(=S)NCCC[C@H](N)C(=O)O | – | · | 11µM! | – | · | ·
CSc1nc(N)c2ncn([C@@H]3O[C@H](COP(=O)(O)OP(=O)(O)OP(=O)(O)O)[C@@H](O)[C@H]3O)c2n1 | – | · | 12µM! | – | · | ·
O=C(NCC(c1ccco1)S(=O)(=O)c1cccs1)c1ccc(F)c(F)c1 (stereo unspecified) | · | · | – | – | · | ·
COc1cccc(/C=N/NC(=S)Nc2cccc(C(=O)O)c2)c1O | – | -90.7 | –[11.4 µM] | – | – | -92.1
COc1ccc(-c2ccc(NC(=O)c3ccco3)cc2)nn1 | – | – | – | -53.2 | – | –
O=C(Nc1cccc(F)c1)OC1CC2CC1[C@H]1CCCCN1[C@H]2Cc1ccccc1 (stereo partly specified) | · | · | · | – | · | ·
CCc1ccc(C(=O)c2cn(CC(=O)Nc3ccc(OC)c(Cl)c3)c3nc(C)ccc3c2=O)cc1 | · | · | – | – | · | ·
Oc1ccc(CN2CCN(Cc3ccccc3)CC2)c2cccnc12 | – | -98 | – | – | – | -93
Cc1ccc(NC(=O)CC2S/C(=N/N=C3/NC(=O)CS3)NC2=O)cc1 (stereo unspecified) | – | – | – | – | – | -74.9
CC[C@@H]([C@H](C)O)n1ncn(-c2ccc(N3CCN(c4ccc(OC[C@@H]5CO[C@@](Cn6cncn6)(c6ccc(F)cc6F)C5)cc4)CC3)cc2)c1=O | · | · | · | – | · | ·
COc1ccc(N2CCC(CNC(=S)Nc3cc(C)ccc3C)C2)cc1 (stereo unspecified) | – | · | – | – | – | -69
Cc1c(C(=O)N/N=C/c2ccc(-c3ccccc3[N+](=O)[O-])o2)sc(N)c1C#N | – | – | ? | – | – | ?
COc1ccc(OC)c([C@@H]2Nc3ccc(C(=O)O)cc3[C@@H]3C=CC[C@@H]32)c1 | · | · | – | – | · | ·
COCCNC(=O)CCCn1c(SCc2ccccc2Cl)nc2c(sc3ccccc32)c1=O | · | · | – | – | · | ·
CN1Cc2cc(C(=O)N3CCC(C4CCNCC4)CC3)ccc2NC(CC(=O)O)C1=O (stereo unspecified) | · | · | · | – | · | ·
O=C(Oc1ccc(-c2cnc3ccccc3n2)cc1)c1ccco1 | – | – | – | -77 | – | –
